In the supplement of paper PMC10849652:
The full data set covers some 7,900 targets. This sample favours those with a hit. About 0.6% of all pairs of compound and target were hits.

Assays:
Assay in all cases: log2 fold change, soluble protein after heating vs DMSO (PISA); higher = thermal stabilisation; K562 cells, 10 uM, 30 min; active = over 0.2 and 3.5 SD of the protein, either way, in both replicates (recomputed)
[1] = compound: COC1=CC=C(C=C1)CN2C=CC3=C2C=C(C=C3)C(=O)NO
Method in brief: (§1)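 Aliquots of K562 cells (2×10^6 cells/mL) treated with 10 μM compound for 30 min were heated for 3 min over 48°C-58°C. After pooling and extraction in PBS with 0.5% NP-40 at 4°C, soluble protein from a 21,000xg, 90 min spin was quantified by TMTpro 16plex LC-MS/MS with channel sums equalised. Thermal stability is expressed against control samples, from duplicates, as a log2 fold change.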

[2] = compound: CON(C)C(=O)N1N=C(c2cc(F)ccc2F)S[C@@]1(CCCN)c1ccccc1 [filanesib]
Method in brief: as §1

[3] = compound: CO[C@H]1C[C@@H]2CC[C@@H](C)[C@@](O)(O2)C(=O)C(=O)N2CCCC[C@H]2C(=O)O[C@H]([C@H](C)C[C@@H]2CC[C@H](n3cnnn3)[C@H](OC)C2)CC(=O)[C@H](C)/C=C(\C)[C@@H](O)[C@@H](OC)C(=O)[C@H](C)C[C@H](C)/C=C/C=C/C=C/1C [zotarolimus]
Method in brief: as §1

[4] = compound: COc1cc(C(=O)O)ccc1NC(=O)[C@@H]1N[C@@H](CC(C)(C)C)[C@](C#N)(c2ccc(Cl)cc2F)[C@H]1c1cccc(Cl)c1F [idasanutlin]
Method in brief: as §1

[5] = compound: COc1cc(Nc2ncc3c(n2)-c2ccc(Cl)cc2C(c2c(F)cccc2OC)=NC3)ccc1C(=O)O [alisertib]
Method in brief: as §1

[6] = compound: COc1cc2nc(-c3cc(F)ccc3O)nc(N[C@@H]3CNC[C@H]3C(C)(C)O)c2cc1OC
Method in brief: as §1

[7] = compound: COc1cc2ncnc(Nc3ccc(F)c(Cl)c3)c2cc1OCCCN1CCOCC1 [gefitinib]
Method in brief: as §1

[8] = compound: COc1cccc2cc(-c3nc([C@H]4CC[C@H](C(=O)O)CC4)n4ncnc(N)c34)[nH]c12
Method in brief: as §1

[9] = compound: CS(=O)(=O)CCNCc1ccc(-c2ccc3ncnc(Nc4ccc(OCc5cccc(F)c5)c(Cl)c4)c3c2)o1 [lapatinib]
Method in brief: as §1

[10] = compound: CS(=O)(=O)N1CCN(Cc2cc3nc(-c4cccc5[nH]ncc45)nc(N4CCOCC4)c3s2)CC1 [pictilisib]
Method in brief: as §1

Measured: log2 fold change

CCDC59 (UniProt Q9P031)
UniProt Q9P031, sequence (Q9P031 whole entry, looked up): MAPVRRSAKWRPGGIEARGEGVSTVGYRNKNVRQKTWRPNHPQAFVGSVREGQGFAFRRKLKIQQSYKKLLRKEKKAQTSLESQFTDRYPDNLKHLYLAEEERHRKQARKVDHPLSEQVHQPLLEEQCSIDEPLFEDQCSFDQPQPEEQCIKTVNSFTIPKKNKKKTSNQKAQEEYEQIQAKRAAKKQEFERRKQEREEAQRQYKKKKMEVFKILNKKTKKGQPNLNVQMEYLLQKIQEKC
inactive: [1] 0.024 | [2] 0.301 | [3] -0.008 | [4] 0.225 | [5] -0.124 | [6] -0.013 | [7] -0.066 | [8] -0.054 | [9] -0.034 | [10] -0.234

CNTN4 (UniProt Q8IWV2)
inactive: [1] 0.1 | [2] 0 | [3] 0.017 | [4] -0.148 | [5] -0.399 | [6] 0.341 | [7] -0.039 | [8] -0.169 | [9] -0.047 | [10] 0.222

CSK (UniProt P41240)
UniProt P41240, sequence (P41240 whole entry, looked up): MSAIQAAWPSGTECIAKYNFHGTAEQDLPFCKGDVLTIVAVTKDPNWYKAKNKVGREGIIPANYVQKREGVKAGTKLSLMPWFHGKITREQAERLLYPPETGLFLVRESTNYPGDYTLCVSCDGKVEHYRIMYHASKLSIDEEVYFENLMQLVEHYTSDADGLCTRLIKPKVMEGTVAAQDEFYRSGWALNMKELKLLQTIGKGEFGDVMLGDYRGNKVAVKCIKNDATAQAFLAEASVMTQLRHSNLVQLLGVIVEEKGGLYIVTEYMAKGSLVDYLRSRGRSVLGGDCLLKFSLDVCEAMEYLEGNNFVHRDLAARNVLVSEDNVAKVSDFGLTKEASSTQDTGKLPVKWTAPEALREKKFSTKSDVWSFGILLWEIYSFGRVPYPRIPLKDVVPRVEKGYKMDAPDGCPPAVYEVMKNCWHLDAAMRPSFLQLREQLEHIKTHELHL
inactive: [1] 0.034 | [2] -0.049 | [3] 0.007 | [4] -0.056 | [5] -0.018 | [6] 0.024 | [7] 0.024 | [8] -0.049 | [9] 0.008 | [10] 0.02

CDKN2AIP (UniProt Q9NXV6)
inactive: [1] 0.059 | [2] 0.024 | [3] -0.029 | [4] -0.033 | [5] -0.091 | [6] -0.007 | [7] 0.038 | [8] 0.054 | [9] 0.042 | [10] -0.025

CNN2 (UniProt Q99439)
inactive: [1] -0.008 | [2] -0.058 | [3] -0.002 | [4] -0.029 | [5] -0.007 | [6] 0.021 | [7] 0.012 | [8] -0.065 | [9] -0.041 | [10] -0.054

CBR1 (UniProt P16152)
UniProt P16152, sequence (P16152 whole entry, looked up): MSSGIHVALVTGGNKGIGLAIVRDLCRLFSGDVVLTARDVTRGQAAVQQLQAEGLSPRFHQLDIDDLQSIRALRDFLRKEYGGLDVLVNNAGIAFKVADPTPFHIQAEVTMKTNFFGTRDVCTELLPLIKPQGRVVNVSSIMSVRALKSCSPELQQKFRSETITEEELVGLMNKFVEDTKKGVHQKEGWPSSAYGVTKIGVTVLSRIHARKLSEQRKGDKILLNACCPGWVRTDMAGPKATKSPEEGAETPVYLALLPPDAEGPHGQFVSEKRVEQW
inactive: [1] 0 | [2] -0.024 | [3] 0.071 | [4] -0.074 | [5] -0.036 | [6] 0.001 | [7] -0.004 | [8] 0.028 | [9] 0.037 | [10] -0.035

CSNK2A1 (UniProt P68400)
UniProt P68400, sequence (P68400 whole entry, looked up): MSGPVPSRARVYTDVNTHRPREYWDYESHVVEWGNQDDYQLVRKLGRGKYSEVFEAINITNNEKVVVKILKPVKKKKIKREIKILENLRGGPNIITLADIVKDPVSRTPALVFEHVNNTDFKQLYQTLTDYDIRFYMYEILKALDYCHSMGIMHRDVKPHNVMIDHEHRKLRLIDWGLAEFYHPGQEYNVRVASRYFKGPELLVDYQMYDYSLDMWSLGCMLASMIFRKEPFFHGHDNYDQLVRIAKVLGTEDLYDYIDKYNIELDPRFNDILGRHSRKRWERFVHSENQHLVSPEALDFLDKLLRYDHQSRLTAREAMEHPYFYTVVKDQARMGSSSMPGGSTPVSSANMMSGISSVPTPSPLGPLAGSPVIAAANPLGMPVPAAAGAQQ
inactive: [1] -0.025 | [2] 0.03 | [3] -0.015 | [4] -0.009 | [5] -0.073 | [6] -0.167 | [7] -0.023 | [8] 0.066 | [9] 0.032 | [10] 0.102

CPSF7 isoform 3 (UniProt Q8N684)
inactive: [1] 0.018 | [2] 0.018 | [3] 0.033 | [4] -0.003 | [5] -0.074 | [6] 0.065 | [7] 0.029 | [8] -0.016 | [9] 0.013 | [10] 0.12

CPD (UniProt O75976)
inactive: [1] 0.022 | [2] 0.082 | [3] -0.045 | [4] -0.005 | [5] -0.038 | [6] 0.046 | [7] 0.007 | [8] 0.015 | [9] -0.01 | [10] 0.034

COQ7 (UniProt Q99807)
inactive: [1] 0.001 | [2] -0.098 | [3] -0.081 | [4] 0.026 | [5] 0.115 | [6] 0.011 | [7] 0.055 | [8] 0.031 | [9] 0.042 | [10] 0.074

CPSF1 (UniProt Q10570)
UniProt Q10570, sequence (Q10570 whole entry, looked up): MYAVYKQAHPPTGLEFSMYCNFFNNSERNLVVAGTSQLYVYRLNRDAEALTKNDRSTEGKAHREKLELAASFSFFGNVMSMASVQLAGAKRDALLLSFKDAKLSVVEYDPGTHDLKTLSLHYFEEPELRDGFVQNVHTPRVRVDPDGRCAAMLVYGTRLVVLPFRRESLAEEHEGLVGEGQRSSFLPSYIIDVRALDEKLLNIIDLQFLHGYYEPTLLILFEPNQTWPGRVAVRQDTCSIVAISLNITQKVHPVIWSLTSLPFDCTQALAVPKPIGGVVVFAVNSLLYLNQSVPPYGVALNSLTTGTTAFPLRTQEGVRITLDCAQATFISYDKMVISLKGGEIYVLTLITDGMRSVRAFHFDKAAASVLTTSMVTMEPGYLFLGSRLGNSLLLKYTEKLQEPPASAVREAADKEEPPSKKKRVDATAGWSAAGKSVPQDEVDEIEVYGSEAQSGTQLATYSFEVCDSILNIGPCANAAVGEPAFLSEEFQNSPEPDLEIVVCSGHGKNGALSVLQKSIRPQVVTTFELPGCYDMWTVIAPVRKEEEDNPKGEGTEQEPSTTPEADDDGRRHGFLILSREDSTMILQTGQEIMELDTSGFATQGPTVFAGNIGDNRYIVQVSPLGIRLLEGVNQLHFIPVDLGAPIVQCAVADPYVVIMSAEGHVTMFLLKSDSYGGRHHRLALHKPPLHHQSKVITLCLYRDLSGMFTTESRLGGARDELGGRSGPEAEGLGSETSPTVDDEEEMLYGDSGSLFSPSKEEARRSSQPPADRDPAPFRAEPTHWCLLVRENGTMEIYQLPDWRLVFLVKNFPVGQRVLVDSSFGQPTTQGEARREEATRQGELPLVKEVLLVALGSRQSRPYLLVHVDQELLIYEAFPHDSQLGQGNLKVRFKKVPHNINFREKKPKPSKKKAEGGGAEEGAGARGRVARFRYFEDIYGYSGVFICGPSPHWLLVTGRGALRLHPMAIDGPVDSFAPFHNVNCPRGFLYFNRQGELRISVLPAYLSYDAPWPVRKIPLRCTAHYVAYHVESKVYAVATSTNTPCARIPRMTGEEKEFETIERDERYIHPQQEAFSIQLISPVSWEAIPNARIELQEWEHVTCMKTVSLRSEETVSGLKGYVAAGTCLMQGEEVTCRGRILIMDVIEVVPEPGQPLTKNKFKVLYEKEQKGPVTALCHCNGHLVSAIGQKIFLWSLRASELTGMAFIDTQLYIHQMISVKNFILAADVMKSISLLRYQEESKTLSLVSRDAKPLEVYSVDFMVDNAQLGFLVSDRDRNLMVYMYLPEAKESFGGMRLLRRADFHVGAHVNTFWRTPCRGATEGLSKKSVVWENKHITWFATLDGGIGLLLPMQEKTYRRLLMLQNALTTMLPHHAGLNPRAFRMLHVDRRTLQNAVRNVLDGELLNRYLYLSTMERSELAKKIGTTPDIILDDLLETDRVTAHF
inactive: [1] -0.042 | [2] 0.164 | [3] 0.095 | [4] 0.053 | [5] -0.08 | [6] 0.02 | [7] -0.079 | [8] 0.01 | [9] 0.029 | [10] -0.058

CSTF2 (UniProt P33240)
inactive: [1] -0.052 | [2] 0.005 | [3] -0.009 | [4] 0.013 | [5] -0.016 | [6] -0.005 | [7] -0.07 | [8] 0.023 | [9] 0.021 | [10] 0.069

COA6 isoform 2 (UniProt Q5JTJ3)
UniProt Q5JTJ3, sequence (Q5JTJ3 whole entry, looked up): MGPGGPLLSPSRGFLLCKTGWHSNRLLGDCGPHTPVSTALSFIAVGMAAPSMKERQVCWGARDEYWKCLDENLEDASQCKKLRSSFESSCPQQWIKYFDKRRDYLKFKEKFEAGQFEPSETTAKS
inactive: [1] 0.02 | [2] -0.029 | [3] 0.019 | [4] -0.052 | [5] 0.002 | [6] -0.042 | [7] -0.003 | [8] 0.022 | [9] -0.017 | [10] -0.006

CCZ1 (UniProt P86791)
UniProt P86791, sequence (P86791 whole entry, looked up): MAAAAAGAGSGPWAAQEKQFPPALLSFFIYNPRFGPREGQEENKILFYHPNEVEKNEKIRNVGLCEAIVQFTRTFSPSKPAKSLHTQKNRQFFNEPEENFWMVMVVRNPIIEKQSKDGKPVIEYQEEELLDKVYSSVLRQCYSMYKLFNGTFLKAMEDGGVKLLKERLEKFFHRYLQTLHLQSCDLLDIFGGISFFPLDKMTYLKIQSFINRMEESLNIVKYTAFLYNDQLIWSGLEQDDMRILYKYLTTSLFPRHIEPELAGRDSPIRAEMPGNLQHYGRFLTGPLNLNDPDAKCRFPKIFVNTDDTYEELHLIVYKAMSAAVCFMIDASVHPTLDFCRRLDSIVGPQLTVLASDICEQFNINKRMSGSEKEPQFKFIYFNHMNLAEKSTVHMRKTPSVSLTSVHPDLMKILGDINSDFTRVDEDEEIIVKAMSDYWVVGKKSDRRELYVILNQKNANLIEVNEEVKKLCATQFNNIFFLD
inactive: [1] 0.052 | [2] -0.062 | [3] 0.044 | [4] -0.015 | [5] -0.072 | [6] -0.036 | [7] 0.013 | [8] 0.018 | [9] -0.005 | [10] -0.047

CDK9 isoform 2 (UniProt P50750)
inactive: [1] -0.103 | [2] 0.154 | [3] 0.015 | [4] 0.114 | [5] -0.093 | [6] -0.182 | [7] -0.031 | [8] -0.067 | [9] -0.055 | [10] 0.014

CD81 (UniProt P60033)
inactive: [1] -0.051 | [2] 0.049 | [3] 0.003 | [4] -0.014 | [5] -0.007 | [6] 0.008 | [7] 0.043 | [8] 0.052 | [9] -0.032 | [10] 0.138

CDK6 (UniProt Q00534)
inactive: [1] -0.012 | [2] 0.037 | [3] 0.021 | [4] -0.06 | [5] -0.051 | [6] 0.036 | [7] 0 | [8] -0.012 | [9] -0.019 | [10] 0.015

CNDP2 (UniProt Q96KP4)
UniProt Q96KP4, sequence (Q96KP4 whole entry, looked up): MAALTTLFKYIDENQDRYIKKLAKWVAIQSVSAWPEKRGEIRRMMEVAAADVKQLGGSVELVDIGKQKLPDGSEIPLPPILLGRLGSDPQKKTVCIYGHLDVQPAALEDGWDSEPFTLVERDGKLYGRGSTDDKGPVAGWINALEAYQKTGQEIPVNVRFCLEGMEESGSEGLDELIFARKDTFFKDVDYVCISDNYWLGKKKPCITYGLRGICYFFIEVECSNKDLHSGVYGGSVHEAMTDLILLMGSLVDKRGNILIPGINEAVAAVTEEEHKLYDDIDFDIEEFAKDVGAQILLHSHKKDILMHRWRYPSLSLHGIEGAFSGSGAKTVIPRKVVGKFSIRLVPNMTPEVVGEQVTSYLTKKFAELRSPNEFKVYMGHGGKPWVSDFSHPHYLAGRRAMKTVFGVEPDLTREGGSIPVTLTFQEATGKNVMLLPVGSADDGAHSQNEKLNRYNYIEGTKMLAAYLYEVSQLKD
inactive: [1] -0.171 | [2] -0.145 | [3] 0.041 | [4] -0.024 | [5] -0.049 | [6] -0.001 | [7] -0.008 | [8] 0.027 | [9] 0.017 | [10] 0.021

CBX1 (UniProt P83916)
UniProt P83916, sequence (P83916 whole entry, looked up): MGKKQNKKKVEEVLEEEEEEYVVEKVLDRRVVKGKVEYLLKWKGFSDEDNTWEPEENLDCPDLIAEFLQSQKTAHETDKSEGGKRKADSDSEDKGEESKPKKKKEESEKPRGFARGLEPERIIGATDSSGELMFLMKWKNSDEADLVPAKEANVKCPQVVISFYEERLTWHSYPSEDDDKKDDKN
inactive: [2] -0.016 | [3] 0.008 | [4] 0.038 | [5] -0.059 | [6] -0.086 | [7] 0.021 | [8] 0.003 | [9] 0.037 | [10] -0.046
active: [1] 0.41

COX5A (UniProt P20674)
UniProt P20674, sequence (P20674 whole entry, looked up): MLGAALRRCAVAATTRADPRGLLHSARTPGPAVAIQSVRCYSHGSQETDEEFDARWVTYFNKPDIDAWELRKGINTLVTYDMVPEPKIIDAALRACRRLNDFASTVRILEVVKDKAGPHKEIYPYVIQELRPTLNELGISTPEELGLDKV
inactive: [1] -0.1 | [2] 0.015 | [3] 0.054 | [4] -0.012 | [5] -0.13 | [6] -0.092 | [7] 0.067 | [8] 0.084 | [9] -0.108 | [10] 0.108

CHEK1 (UniProt O14757)
active: [6] -0.805
inactive: [1] 0.005 | [2] -0.025 | [3] -0.029 | [4] -0.041 | [5] -0.041 | [7] -0.06 | [8] 0.055 | [9] -0.007 | [10] 0.016

CDC123 (UniProt O75794)
inactive: [1] 0.005 | [2] -0.043 | [3] -0.016 | [4] 0.032 | [5] -0.048 | [6] 0.024 | [7] -0.057 | [8] 0.001 | [9] 0.017 | [10] -0.027

CPT1A (UniProt P50416)
inactive: [1] 0.073 | [2] 0.204 | [3] 0.118 | [4] 0.086 | [5] 0.235 | [6] 0.308 | [7] 0.028 | [8] -0.151 | [9] 0.1 | [10] 0.257

CCNH (UniProt P51946)
inactive: [1] 0.043 | [2] 0.005 | [3] -0.044 | [4] 0.018 | [5] -0.011 | [6] 0.026 | [7] -0.03 | [8] -0.002 | [9] 0.023 | [10] 0.007

COPS4 (UniProt Q9BT78)
inactive: [2] -0.067 | [3] 0.032 | [4] -0.039 | [5] -0.054 | [6] -0.035 | [7] -0.007 | [8] 0.019 | [9] 0.025 | [10] -0.011
active: [1] 0.219

COQ9 (UniProt O75208)
inactive: [1] 0.02 | [2] -0.113 | [3] -0.017 | [4] 0.166 | [5] -0.038 | [6] -0.013 | [7] 0.025 | [8] 0.045 | [9] 0.043 | [10] -0.041

CASC3 (UniProt O15234)
UniProt O15234, sequence (O15234 whole entry, looked up): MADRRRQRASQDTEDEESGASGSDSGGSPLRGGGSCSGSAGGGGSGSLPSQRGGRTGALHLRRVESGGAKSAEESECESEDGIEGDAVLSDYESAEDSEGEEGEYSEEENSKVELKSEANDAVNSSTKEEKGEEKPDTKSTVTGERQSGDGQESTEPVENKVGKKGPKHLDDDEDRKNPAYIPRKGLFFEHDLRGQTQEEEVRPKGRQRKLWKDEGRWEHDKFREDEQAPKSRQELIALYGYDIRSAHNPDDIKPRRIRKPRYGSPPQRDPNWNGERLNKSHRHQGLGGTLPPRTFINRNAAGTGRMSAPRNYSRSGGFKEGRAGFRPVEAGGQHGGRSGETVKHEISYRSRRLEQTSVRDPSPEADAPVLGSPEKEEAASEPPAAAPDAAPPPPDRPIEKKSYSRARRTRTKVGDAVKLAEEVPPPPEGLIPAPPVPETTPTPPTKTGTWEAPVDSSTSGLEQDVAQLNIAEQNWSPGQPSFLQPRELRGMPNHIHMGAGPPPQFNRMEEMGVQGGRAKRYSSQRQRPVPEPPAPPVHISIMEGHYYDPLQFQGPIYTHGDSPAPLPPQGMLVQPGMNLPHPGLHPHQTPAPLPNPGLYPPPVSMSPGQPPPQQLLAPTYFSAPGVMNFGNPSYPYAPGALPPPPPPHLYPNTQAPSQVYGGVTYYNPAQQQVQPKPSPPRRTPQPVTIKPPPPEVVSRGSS
inactive: [1] 0 | [2] 0.17 | [3] -0.105 | [4] 0.038 | [5] -0.051 | [6] 0.16 | [7] 0 | [8] -0.105 | [9] -0.077 | [10] -0.066
